Assay results taken from PubChem BioAssay (EPA / NIEHS).
More than one record can exist for a structure, and the calls need not agree. Active and inactive are the calls of the source. The calls were made as follows: active = hit-call score of the fitted dose curve at least 0.9, where 1 is the maximum; inactive = score below 0.9.

Assay: ATG_TA_CIS: Attagene CIS-FACTORIAL HepG2 Assay for human TA Basal Promoter (AID 2282964)
Details: HepG2 Attagene CIS-factorial TA basal promoter reporter; actives raise or lower the signal
Experimental: ATG_CIS is a cell-based, multiplexed-readout assay that uses HepG2, a human liver cell line, with measurements taken at 24 hours after chemical dosing in a 24-well plate.ATG_TA_CIS is one of 52 assay component(s) measured or calculated from the ATG_CIS assay. It is designed to make measurements of mRNA induction, a form of inducible reporter, as detected with fluorescence intensity signals by Reverse transcription polymerase chain reaction (RT-PCR) and Capillary electrophoresis technology.Data from the assay component ATG_TA_CIS was analyzed into 1 assay endpoint. This assay endpoint, ATG_TA_CIS, was analyzed with bidirectional fitting relative to DMSO as the negative control and baseline of activity. Using a type of inducible reporter, measures of mRNA for gain or loss-of-signal activity can be used to understand the background control at the transcription factor-level as they relate to the gene . Furthermore, this assay endpoint can be referred to as a secondary readout, because this assay has produced multiple assay endpoints where this one serves a background control function. To generalize the intended target to other relatable targets, this assay endpoint is annotated to the background measurement intended target family, where the subfamily is internal marker.
Human liver HepG2 cells are transiently transfected with multiple reporter transcription units (MRTUs) in 6-well plates using FuGene 6 reagent (Roche; 3 ml FuGene/1 mg DNA). The MRTU constructs are regulated by a cis-regulating element (promoter). […] A major difference between the CIS and TRANS system is that in CIS activities of endogenous TFs are measured, whereas the TRANS assay evaluates changes in activities of exogenous, chimeric NR-Gal4 proteins. […] At the end of 24 hour incubation, total RNA was isolated using TriZol reagent (Invitrogen). The isolated RNA is then reverse-transcribed using oligo(dT) primer and Mo-MLV reverse transcriptase (Invitrogen) with DNAse I (Ambion) treatment for 30 min. The one-tenth of the produced cDNA was amplified by PCR using Taq DNA polymerase (Invitrogen) and two reporter sequence-specific primers. The PCR products were fluorescently labeled by primer extension with 6-arboxyfluorescein (6-FAM) 5'-labeled reporter sequence-specific primer (2 min at 95 C, 20 s at 68 C and 10 min at 72 C) and these products were digested with 5U of HpaI (New England Biolabs) for 2h at 37 C. The fragments were purified using Qiaquick PCR columns (Qiagen), analyzed on an ABI 3130xL genetic analyzer (Applied Biosystems) with peak positions identified by using a set of X-rhodamine (ROX)-labeled MapMarker1000 molecular weight standards (BioVentures). The raw capillary electrophoresis data was processed using Attagraph software (Attagene).

SMILES	outcome	AC50
O=C(NC(=O)c1cc(F)c(F)cc1Cl)Nc1cc(F)ccc1N1CCC(C(=O)O)CC1	inactive	
Nc1ccc(-c2ccc(N)cc2)cc1	inactive	
Cc1cc(O)ccc1Cl	inactive	
O=S(=O)(O)C(F)(F)C(F)(F)C(F)(F)C(F)(F)F	inactive	
C[C@]12CCC(=O)C=C1CC[C@@H]1[C@@H]2CC[C@@]2(C)[C@H]1CC[C@]2(C)O	inactive	
CN(C)c1nc(=O)n(C2CCCCC2)c(=O)n1C	inactive	
Nn1cnnc1	inactive	
CC(C)(O)C(=O)Nc1ccc([N+](=O)[O-])c(C(F)(F)F)c1	inactive	
CCCCCCCCOC(=O)c1ccccc1C(=O)OCCCCCCCC	inactive	
CCCCCCOC(=O)c1ccccc1C(=O)OCCCCCC	inactive	
c1ccc(-c2ccccc2)cc1	inactive	
ClC1=C(Cl)[C@]2(Cl)[C@@H]3[C@@H]4C[C@@H]([C@H]5O[C@@H]45)[C@@H]3[C@@]1(Cl)C2(Cl)Cl	inactive	
COS(=O)(=O)OC	inactive	
NS(=O)(=O)C(F)(F)C(F)(F)C(F)(F)C(F)(F)C(F)(F)C(F)(F)C(F)(F)C(F)(F)F	inactive	
CCCCCCCCCC[N+](C)(C)CCCCCCCCCC	inactive	
Oc1c(Cl)c(Cl)c(Cl)c(Cl)c1Cl	inactive	17.1 µM (active)
C[C@]12CCC(=O)C=C1CC[C@@H]1[C@@H]2CC[C@]2(C)C(=O)CC[C@@H]12	inactive	
CO/C=C(/C(=O)OC)c1ccccc1COc1cccc(C(F)(F)F)n1	inactive	

SMILES	outcome	AC50
Cc1cc(-c2ccc(N)c(C)c2)ccc1N	inactive	
O=C(O)C(F)(F)C(F)(F)C(F)(F)C(F)(F)C(F)(F)C(F)(F)C(F)(F)C(F)(F)F	inactive	50 µM (active)
c1cc2ccc3cccc4ccc(c1)c2c34	inactive	
C1CC2OC2CC1C1CO1 (stereo not given)	inactive	
CC(C)C(=O)OCC(C)(C)C(OC(=O)C(C)C)C(C)C (stereo not given)	inactive	
Oc1ccc(C(c2ccc(O)cc2)(C(F)(F)F)C(F)(F)F)cc1	inactive	
O=NN(c1ccccc1)c1ccccc1	inactive	
C=CC(N)=O	inactive	
CN(C)CCO	inactive	
CCC(C)(c1ccc(O)cc1)c1ccc(O)cc1	inactive	60.7 µM (active)
Clc1ccc(Cl)cc1	inactive	
CCOCCOC(C)=O	inactive	
Cc1ccccc1CO[C@@H]1C[C@@]2(C(C)C)CC[C@]1(C)O2	inactive	
CC(c1ccc(O)cc1)(c1ccc(O)cc1)c1ccc(O)cc1		17.3 µM (active)
O=C(NC(=O)c1c(F)cccc1F)Nc1cc(Cl)c(OC(F)(F)C(F)F)c(Cl)c1	inactive	
CCCCCCCCCc1ccc(O)cc1	inactive	
CC(C)(c1ccccc1)c1ccc(O)cc1	inactive	54 µM (active)
C=CC(=O)NCNC(=O)C=C	inactive	
